Screening results: PubChem BioAssay, National Center for Advancing Translational Sciences (NCATS)
Many of the other results were omitted from the sample, so hits are more common in it than they were.
LmPK inhibitor: LmPK (Leishmania mexicana) enzyme inhibition | purified LmPK, Kinase-Glo ATP luminescence, 1 h | Potency, µM (doses to about 57.5 µM), for inactives: at the top dose activity change, negative = inhibition, actives largely listed as inhibitors | 290,000 tested, 0.37% active; also: potency is read from the fitted curve at half-maximal effect; % is scaled to controls: 0 for no effect and ±100 for the full control effect
Target sequence (Q27686 whole entry, looked up): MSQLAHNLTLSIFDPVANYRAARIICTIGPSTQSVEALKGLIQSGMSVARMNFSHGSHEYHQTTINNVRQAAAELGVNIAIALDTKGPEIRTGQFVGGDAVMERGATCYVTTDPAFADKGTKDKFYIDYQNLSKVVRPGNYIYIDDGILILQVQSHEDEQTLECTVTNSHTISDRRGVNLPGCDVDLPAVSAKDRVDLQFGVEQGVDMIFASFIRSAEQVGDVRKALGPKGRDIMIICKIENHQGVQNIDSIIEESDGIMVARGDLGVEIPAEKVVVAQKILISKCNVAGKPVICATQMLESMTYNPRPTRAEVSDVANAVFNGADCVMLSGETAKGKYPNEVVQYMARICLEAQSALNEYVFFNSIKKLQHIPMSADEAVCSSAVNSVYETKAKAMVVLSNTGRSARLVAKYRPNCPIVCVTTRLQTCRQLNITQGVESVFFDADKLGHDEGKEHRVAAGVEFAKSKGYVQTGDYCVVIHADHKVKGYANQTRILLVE
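ATP generated from ADP (0.1 mM) and PEP (0.5 mM) by 0.1 nM LmPK over 1 h at room temperature (pH 7.2 imidazole buffer) was detected by coupled luciferase luminescence. Values were normalized to uninhibited and no-enzyme wells.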
TbPYK inhibitor: blocks Trypanosoma brucei pyruvate kinase; Q57TT1; TbPYK enzyme, Kinase-Glo Plus ATP luminescence, 45 min; Potency, µM (doses to about 76.8 µM), for inactives: at the top dose activity, negative = inhibition, most hits filed as inhibitors; 410,000 tested, 0.12% active; AID 624173; also: potency is read from the fitted curve at half-maximal effect; % is scaled to controls: 0 for no effect and ±100 for the full control effect; nearly all actives have a fitted effect of over 50% in size
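Screened from lowest to highest concentration, compounds were pinned into TbPYK/substrate mixtures, and ADP (130 uM final) was added. Plates sat at room temperature for 45 min prior to Kinase-Glo Plus detection by luminescence.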
Giardia FBPA inh: blocks Giardia fructose-bisphosphate aldolase activity | A8B2U2 | purified Giardia FBPA | Potency, µM (series often up to 59.6 µM), inactives show top-dose activity, negative = inhibition, hits mostly inhibitors | 290,000 tested, 0.71% active | AID 2451; also: potency is read from the fitted curve at half-maximal effect; % is scaled to controls: 0 for no effect and ±100 for the full control effect; nearly all actives have a fitted effect of over 55% in size
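Giardia FBPA (40 nM reagent) was preincubated 10 min at RT with compound (up to 57.5 uM final), then substrate plus GAPDH/TPI/NAD/arsenate coupling system with diaphorase/resazurin was added; resorufin fluorescence (525/598 nm) was read after 20 min.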
Sm TGR inh: S. mansoni TGR enzyme inhibition; Potency, µM (titrated, usually from 114 µM), for the others: top-dose activity change, negative = inhibition, usual class: inhibitors; 360,000 tested, 3% active; Q962Y6; AID 485364; purified TGR, DTNB reduction, TNB absorbance 405 nm; also: potency is read from the fitted curve at half-maximal effect; % is scaled to controls: 0 for no effect and ±100 for the full control effect; nearly all actives have a fitted effect of over 60% in size
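First, TGR (20 nM dispensed) and NADPH were mixed with compound. Second, a 15 min room-temperature incubation followed. Third, further NADPH and then DTNB were added to start the reaction. Finally, TNB absorbance was monitored kinetically.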
CHX counter: counter-screen for Shiga toxin inhibitors: cycloheximide protein synthesis inhibition | 300,000 tested, 12% active | max response, % | cell reporter, cycloheximide protein synthesis inhibition counterscreen; in the data active = max response mostly above about 13%, no sharp cut-off; inactive = mostly below about 14%; also: read at 38.3 µM for the half of the compounds with a filed dose; 0% is about no effect
Shiga inhibitor: blocks Shiga toxin action in Vero cells | 290,000 tested, 9.2% active | Vero cells, Shiga toxin protein synthesis inhibition reporter | inhibition, % at 38.7 µM | AID 2315; in the data active = inhibition mostly above about 28%, no sharp cut-off; inactive = mostly below about 43%; also: 0% is about no effect
Numbers without * were called inactive; ? = inconclusive; nt = no result shown; [ ] = remark or other dose. Unless noted, calls follow the shape of the dose curve; as a rule, active = well fitted curve in the direction sought with a large enough effect; inconclusive = small, poorly fitted or top-dose-only effect, or another doubt; inactive = no such curve, though single readings can be large; an effect the other way counts as inactive or inconclusive.

SMILES | LmPK inhibitor | TbPYK inhibitor | Giardia FBPA inh | Sm TGR inh | CHX counter | Shiga inhibitor
Cc1ccc2nc(-c3ccccn3)oc2c1 | 15.8µM* | -25.0% | -4.4% | 19.3% | 30.3 | 30.9
CCN(CC)c1ccc(NC(=O)COc2ccccc2C)cc1S(=O)(=O)Nc1ccccc1OC | 1.4% | ? | -2.1% | 5.5% | -1.0 | -13.8
O=C(Cn1ccc([N+](=O)[O-])n1)NCCc1c[nH]c2ccccc12 | 13.2% | 1.3% | -2.9% | 6.4% | 58.5* | 92.4*
O=C(NCCCCc1ccccc1)c1cccc(NC(=O)c2ccccc2)c1 | nt | 6.3% | nt | nt | nt | nt
CN(C)CCCNC(=O)COc1ccc(Br)cc1Cl | -0.8% | 6.1% | 4.1% | -1.5% | 1.5 | -23.0
CCCCC(=O)N/N=C/c1c(O)n(Cc2ccco2)c(=O)[nH]c1=O | 9.6% | -13.0% | 16.3% | ? | 0.8 | 12.3
COc1ccc(NC(=O)c2cc3ccccc3oc2=O)c(OC)c1 | -0.6% | 6.7% | 2.3% | 1.1% | 50.7* | 133.1*
Oc1ccc(/C=C/c2ccnc3ccccc23)cc1 | -1.0% | -5.9% | -2.1% | -5.3% | 110.9* | 108.6*
CC1Cc2cc(S(=O)(=O)NCc3ccccc3)ccc2N1C(=O)C1CC1 (centres undefined) | -4.6% | 1.7% | 19.4% | 8.5% | 26.4* | 1.9
CC1C(=O)C(=O)C=CN1C (centres undefined) | nt | -4.7% | nt | nt | nt | nt
C=CCn1c(C)cc(C(=O)COC(=O)CNC(=O)c2ccccc2)c1C | -0.3% | 3.9% | 9.4% | 3.1% | 114.3* | 11.5*
OC(CSc1ccccc1)CN1CCN(c2ccc(Cl)cc2)CC1 (centres undefined) | nt | 0.5% | nt | nt | nt | nt
Cn1nnnc1Sc1ncnc2scc(-c3cccs3)c12 | nt | -23.5% | nt | 3.55µM* | nt | nt
Cc1cc(C)c(C(=O)COC(=O)C2CCN(c3ccc(C(F)(F)F)cn3)CC2)c(C)c1 | nt | 0.0% | nt | 2.6% | nt | nt
COc1ccc(C(=O)Nc2ccccc2C(=O)Nc2cccnc2)cc1 | -17.3% | -13.5% | 2.4% | -2.4% | 13.6 | 48.9*
COC(=O)[C@]1(Cc2ccccc2)N[C@H](c2ccc(-c3cccc(Cl)c3)c(OC)c2)[C@@H]2C(=O)N(C)C(=O)[C@@H]21 | nt | -3.0% | nt | nt | nt | nt
COC(=O)[C@]1(CC(C)C)N[C@H](c2ccc(-c3ccc(F)cc3)c(OC)c2)[C@@H]2C(=O)N(C)C(=O)[C@@H]21 | nt | -10.3% | nt | 20µM* | nt | nt
CCOCC(=O)Nc1nc2ccc(C)cc2s1 | -27.4% | 0.3% | 0.9% | ? | 43.2* | 84.5*
Cc1ccc(/C=C/C(=O)Nc2cccc3ncccc23)o1 | -15.0% | ? | ? | 8.91µM* | 7.2 | -9.5
C=CCn1c(O)c(C(CC)=Nc2cccc(C(=O)O)c2)c(=O)[nH]c1=O | 0.3% | 8.3% | -20.5% | -26.2% | 76.4* | 76.2*
Cn1cnc(S(=O)(=O)N2CCC(C(=O)NCc3ccccc3Cl)CC2)c1 | nt | 1.8% | nt | 6.8% | nt | nt
C1=C(c2ccccc2)CCN(c2ncnc3nc[nH]c23)C1 | -2.0% | -4.9% | -9.8% | 50.1µM* | 21.0 | 34.5
CCCCNC(=O)C1c2ccccc2OCC(=O)N1CCc1c[nH]c2ccccc12 (centres undefined) | nt | 1.6% | nt | nt | nt | nt
CN(/N=C/c1ccc(Cl)cc1Cl)c1ncc(Cl)cc1C(F)(F)F | 1.0% | -6.6% | -6.9% | -1.8% | 1.1 | -11.2
COCC1CCN(C(=O)c2cc(COc3ccc4c(c3)CCCC4)on2)C1 (centres undefined) | -6.3% | 7.1% | nt | 0.4% | 20.3 | 4.4
SMILES | LmPK inhibitor | TbPYK inhibitor | Giardia FBPA inh | Sm TGR inh | CHX counter | Shiga inhibitor
COc1ccc(C(=O)N=c2sc3ccccc3n2C)cc1 | -3.4% | 2.4% | -28.6% | 4.9% | 52.6* | 106.7*
CC[N+]1(C)CCC(=C2c3ccccc3CC(=O)c3sccc32)CC1 (centres undefined) | -2.1% | -6.8% | -2.3% | -13.2% | -3.3 | -7.6
COc1ccc(OC)c(-c2csc(NC(=O)c3ccc4c(c3)OCO4)n2)c1 | 4.6% | -9.4% | -12.1% | -9.6% | 18.4* | 62.8*
O=C1c2ccccc2C(=O)N1CSc1nnc(Nc2ccccc2)s1 | 1.7% | 2.7% | -0.2% | 6.8% | -3.6 | 18.2
O=C(CNC(=O)c1ccc(Cl)cc1)OCc1cc(=O)n2nc(C3CCCCC3)sc2n1 | nt | 3.6% | nt | 3.2% | nt | nt
O=S(=O)(NCCc1cn2ccccc2n1)c1cccs1 | -2.9% | -3.1% | 2.3% | 4.4% | 19.6* | 15.0
